# Screening results: PubChem, National Center for Advancing Translational Sciences (NCATS)
# The list is not random: actives were taken first. Their share in the collection is about 12%.
# Shiga toxin inh – blocks Shiga toxin action in Vero cells; inhibition, % at 38.7 µM; actives 9.2% (n = 290,000); Vero cells, Shiga toxin protein synthesis inhibition reporter; AID 2315; in the data active means inhibition mostly above about 28%, no sharp cut-off; inactive means mostly below about 43%; further: 0% is about no effect
# SARS PLpro yeast – SARS-CoV PLP inhibition in yeast; S. cerevisiae expressing SARS-CoV PLpro, growth rescue; Potency, µM (top dose mostly 32.9 µM), without a hit: top-dose activity, positive = growth rescue, hits mostly activators; actives 0.19% (n = 330,000); AID 485353; further: potency means the concentration at half of the fitted maximal effect; 0% is about no effect; nearly all actives have a fitted effect of over 55% in size
# NS1 function inh – blocks influenza NS1 protein function; Potency, µM (series often up to 46.1 µM), inactives show at the top dose activity, positive = more growth; actives 0.4% (n = 270,000); AID 2326; further: potency means the concentration at half of the fitted maximal effect; actives are rising curves; nearly all actives have a fitted effect of over 50% in size
#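 OD600 was taken as the measure of yeast growth restored by compound in an NS1-expressing S. cerevisiae strain. Cells had been washed out of glucose medium and diluted 1:100 into galactose -URA medium, pH 6.0.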
# CHX counter – affects cycloheximide protein synthesis inhibition readout, counter-screen. max response, %. AID 2314. cell reporter, cycloheximide protein synthesis inhibition counterscreen. actives 12% (n = 300,000); in the data active means max response mostly above about 13%, no sharp cut-off; inactive means mostly below about 14%; further: read at 38.3 µM for the half of the compounds with a filed dose; 0% is about no effect
# An asterisk follows results filed as active; u = inconclusive; x = no result given; + = active, no number. Unless noted, the call rests on the fitted dose curve.
SMILES,Shiga toxin inh,SARS PLpro yeast,NS1 function inh,CHX counter
Cc1ccc(Nc2nc3ccccc3nc2Nc2c(C)n(C)n(-c3ccccc3)c2=O)cc1,-19,6%,11%,-6
CCOC(=O)N1CCN(C(=O)c2ccc3oc(CCCc4ccccc4)nc3c2)CC1,81*,x,-42%,39*
CCCCOC(=O)c1ccc(NC(=O)C(=O)NCc2ccccn2)cc1,14,-2%,8%,0
CNc1ccccc1-n1ccc(-c2ccccc2)n1,86*,-18%,-17%,36*
CCc1cc(=S)n2c([nH]c3ccccc32)c1C#N,52*,-11%,x,9
COC1=C(OC)C(=O)c2ccccc2C1=O,x,x,-20%,x
COc1cc(C(=O)NC(=S)N(CCC#N)Cc2cccnc2)cc(OC)c1OC,x,-12%,x,x
CC(C)c1nnc(NC(=O)c2ccc3c(c2)OCO3)s1,125*,0%,-3%,40*
COc1ccc(N(CC(=O)N2CCOCC2)S(C)(=O)=O)c(OC)c1,-7,0%,17%,1
O=C1c2ccccc2C(=O)N1CCc1ccccn1,13,-5%,-4%,16*
Cc1noc(C)c1S(=O)(=O)N(Cc1ccccc1)C(C)C,-1,0%,-3%,-3
Cc1ccccc1N=C1NN=C(c2ccccc2F)CS1,37*,-20%,-15%,49*
O=C(NCCc1ccc(Cl)cc1)c1cnccn1,9,4%,-7%,17*
N=C1N(/N=C/c2ccccc2)C(=Nc2ccccc2)C(=S)N1c1ccccc1,+,26%,14%,42*
Cc1ccc(-c2cc3c(n2-c2ccc(C(=O)O)cc2)CCCC3=O)cc1,64*,5%,13%,19*
COc1ccc(/C=N/N=C/c2ccc(OC)c(O)c2)cc1O,55,2%,4%,36*
CCc1ccc(N(CC(=O)NC(C)C)C(=O)CCC(=O)Nc2ccccn2)cc1,-4,0%,7%,-2
Cc1cccc(OCC(=O)O/N=C(\N)c2ccccn2)c1,62*,-1%,-76%,52*
Cc1oc2ccccc2c1-c1cn2c(n1)SCC2,24,-4%,-10%,11*
Cc1c([N+](=O)[O-])cc(C(=O)Nc2ccc(Cc3ccncc3)cc2)cc1[N+](=O)[O-],-9,5%,7%,-3
Cn1c(SCC(=O)Nc2ccc(Br)cc2)nc(O)cc1=O,19,3%,u,-3
CCCC(=O)c1cc(-c2nc3ccccc3n2C)n(C)c1,-3,-7%,-3%,7
CCc1ccccc1NC(=O)c1ccc(CN2CCC(Cc3ccccc3)CC2)cc1,-9,2%,-15%,-3
Cc1ccc(NC(=O)c2sc(N)nc2-c2ccc([N+](=O)[O-])cc2)c(C)c1,0,0%,2%,0
COc1cc(Cl)ccc1OCc1cc(C(=O)N2CCN(C)CC2)no1,7,0%,10%,8
SMILES,Shiga toxin inh,SARS PLpro yeast,NS1 function inh,CHX counter
CCCc1cc(C(=O)Nc2sc3c(c2C(=O)OCC)CCCC3)no1,1,2%,13%,-4
CCC(=O)c1ccc(N2CCN(C(=O)c3ccc(F)cc3)CC2)c(F)c1,-9,-1%,-3%,0
O=C(O)CN(CC(=O)O)c1ccccc1OCCOc1ccccc1N(CC(=O)O)CC(=O)O,4,x,x,10
Cn1c(C2=C(O)CN(Cc3ccccc3)C2=N)nc2ccccc21,33*,1%,1%,33*
CC(C)CC(O)C1CCN(C(=O)CCc2nnc(-c3ccccc3)o2)CC1 (centres undefined),-6,0%,10%,-3
C/C(=C\C(=O)c1ccccc1)NNC(=O)c1ccc(Cl)cc1,x,-1%,-16%,22*
CC(C)(CC(=O)O)CC(=O)Nc1cc(C(F)(F)F)cc(C(F)(F)F)c1,26,0%,4%,-1
Cc1csc(NC(=O)Cc2c(F)cccc2Cl)n1,x,-2%,2%,35*
COC(=O)c1ccc(COc2cccc(OC)c2)o1,58*,-1%,-14%,22*
Cc1noc(C)c1COc1ccc(C(=O)OC(C)C(=O)Nc2ccc(S(=O)(=O)N3CCOCC3)cc2)cc1 (centres undefined),3,-7%,11%,-4
O=C(COC(=O)c1ccccc1O)Nc1ccc(OC(F)F)cc1,56*,-3%,-5%,22*
Clc1ccc(-c2cc(CSc3ccccc3)on2)cc1,132*,3%,u,51*
Cc1ccc(C(=O)NCCSC(C)(C)C)cc1[N+](=O)[O-],95*,-18%,-13%,54*
